# Laboratory results from PubChem BioAssay.
# The source made the active and inactive calls.
# Assays:
# [1] = small molecules captured by biotinylated probe aFSTL3 – biochemical, small-molecule microarray, fluorescence 635/667, stem cell growth factor project, primary screen (AID 1064); settings: higher = more signal;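 also: measures binding of the biotinylated anti-FSTL3 antibody to printed compounds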
# [2] = binders from COS7 lysate, DM2A8 probe, primary screen, torsin A project, cell lysate, small-molecule microarray, fluorescence 635/667 (AID 1065); settings: higher = more signal, COS7 lysate expressing mutant human TOR1A
# [3] = small molecules captured by biotinylated probe aFGF2 – biochemical, small-molecule microarray, fluorescence 635/667, stem cell growth factor project, primary screen (AID 1067); settings: higher = more signal;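 also: measures binding of biotinylated aFGF2 protein to printed compounds on slides; z-score merges feature fluorescence and signal-to-noise across triplicate slides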
# [4] = small molecules captured by biotinylated probe aFGF10 – biochemical, small-molecule microarray, fluorescence 635/667, stem cell growth factor project, primary screen (AID 1071); settings: higher = more signal;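 also: score merges 667 nm spot intensity and signal to noise from triplicate slides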
# [5] = target: Neurogenic locus notch homolog protein 2 (Homo sapiens) (UniProt Q04721); test: small molecules binding Notch2 protein – biochemical, small-molecule microarray, 635 nm fluorescence, stem cell growth factors, primary screen (AID 1073); settings: higher = more signal
# [6] = target: Pro-neuregulin-1, membrane-bound isoform (Homo sapiens) (UniProt Q02297); test: small molecules binding neuregulin-1 protein – biochemical, small-molecule microarray, fluorescence 635/667, psychiatric disease protein project, primary screen (AID 1075); settings: NRG1 binding, 635 nm fluorescence, higher = more signal;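 also: score combines 667 nm spot fluorescence with signal to noise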
# [7] = system: Neuregulin-1 EGF-like domain; test: small molecules binding NRG1 EGF domain – biochemical, small-molecule microarray, 635 nm fluorescence, primary screen (AID 1081); settings: higher = more signal;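 also: binding of the protein to compounds printed on small-molecule microarray slides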
# [8] = FRG1 expression reporter modulators in myotubes – cell-based, C2C12 myotubes, firefly/Renilla luciferase, luminescence, FRG1 inhibition for FSHD, primary screen (AID 1084); settings: FRG1 promoter luciferase, higher = more signal, called active from +8 up or from −8 down
# [9] = small molecules captured by biotinylated probe aFST – biochemical, small-molecule microarray, fluorescence 635/667, stem cell growth factor project, primary screen (AID 1086); settings: higher = more signal;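 also: score merges 667 nm fluorescence with signal-to-noise of each printed compound spot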
# [10] = binders of probe aHhip on microarray, primary screen, stem cell growth factor project, biochemical, small-molecule microarray, fluorescence 635/667 (AID 1087); settings: higher = more signal;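 also: score merges spot fluorescence at 667nm with spot signal to noise ratio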
# Chain of Pro-neuregulin-1, membrane-bound isoform (Homo sapiens) (Q02297 whole entry, looked up, the tested form may be a part, canonical isoform): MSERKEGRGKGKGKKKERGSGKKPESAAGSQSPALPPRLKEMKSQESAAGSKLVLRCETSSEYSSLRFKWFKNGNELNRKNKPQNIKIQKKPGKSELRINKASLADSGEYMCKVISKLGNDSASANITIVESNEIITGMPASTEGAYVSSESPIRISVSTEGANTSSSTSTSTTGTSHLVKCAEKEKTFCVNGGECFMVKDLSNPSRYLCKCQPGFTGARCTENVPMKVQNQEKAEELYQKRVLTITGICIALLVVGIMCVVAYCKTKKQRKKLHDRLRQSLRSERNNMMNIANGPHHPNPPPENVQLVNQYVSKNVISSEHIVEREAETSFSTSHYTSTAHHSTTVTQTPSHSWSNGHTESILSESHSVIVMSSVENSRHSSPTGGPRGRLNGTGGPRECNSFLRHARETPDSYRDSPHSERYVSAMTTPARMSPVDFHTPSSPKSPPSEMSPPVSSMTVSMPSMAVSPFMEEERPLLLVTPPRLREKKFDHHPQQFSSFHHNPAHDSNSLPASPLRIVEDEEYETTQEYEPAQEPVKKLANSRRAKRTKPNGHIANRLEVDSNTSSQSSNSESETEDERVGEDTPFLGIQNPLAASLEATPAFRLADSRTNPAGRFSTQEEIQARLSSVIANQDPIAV
# Chain of Neurogenic locus notch homolog protein 2 (Homo sapiens) (Q04721 whole entry, looked up, canonical isoform): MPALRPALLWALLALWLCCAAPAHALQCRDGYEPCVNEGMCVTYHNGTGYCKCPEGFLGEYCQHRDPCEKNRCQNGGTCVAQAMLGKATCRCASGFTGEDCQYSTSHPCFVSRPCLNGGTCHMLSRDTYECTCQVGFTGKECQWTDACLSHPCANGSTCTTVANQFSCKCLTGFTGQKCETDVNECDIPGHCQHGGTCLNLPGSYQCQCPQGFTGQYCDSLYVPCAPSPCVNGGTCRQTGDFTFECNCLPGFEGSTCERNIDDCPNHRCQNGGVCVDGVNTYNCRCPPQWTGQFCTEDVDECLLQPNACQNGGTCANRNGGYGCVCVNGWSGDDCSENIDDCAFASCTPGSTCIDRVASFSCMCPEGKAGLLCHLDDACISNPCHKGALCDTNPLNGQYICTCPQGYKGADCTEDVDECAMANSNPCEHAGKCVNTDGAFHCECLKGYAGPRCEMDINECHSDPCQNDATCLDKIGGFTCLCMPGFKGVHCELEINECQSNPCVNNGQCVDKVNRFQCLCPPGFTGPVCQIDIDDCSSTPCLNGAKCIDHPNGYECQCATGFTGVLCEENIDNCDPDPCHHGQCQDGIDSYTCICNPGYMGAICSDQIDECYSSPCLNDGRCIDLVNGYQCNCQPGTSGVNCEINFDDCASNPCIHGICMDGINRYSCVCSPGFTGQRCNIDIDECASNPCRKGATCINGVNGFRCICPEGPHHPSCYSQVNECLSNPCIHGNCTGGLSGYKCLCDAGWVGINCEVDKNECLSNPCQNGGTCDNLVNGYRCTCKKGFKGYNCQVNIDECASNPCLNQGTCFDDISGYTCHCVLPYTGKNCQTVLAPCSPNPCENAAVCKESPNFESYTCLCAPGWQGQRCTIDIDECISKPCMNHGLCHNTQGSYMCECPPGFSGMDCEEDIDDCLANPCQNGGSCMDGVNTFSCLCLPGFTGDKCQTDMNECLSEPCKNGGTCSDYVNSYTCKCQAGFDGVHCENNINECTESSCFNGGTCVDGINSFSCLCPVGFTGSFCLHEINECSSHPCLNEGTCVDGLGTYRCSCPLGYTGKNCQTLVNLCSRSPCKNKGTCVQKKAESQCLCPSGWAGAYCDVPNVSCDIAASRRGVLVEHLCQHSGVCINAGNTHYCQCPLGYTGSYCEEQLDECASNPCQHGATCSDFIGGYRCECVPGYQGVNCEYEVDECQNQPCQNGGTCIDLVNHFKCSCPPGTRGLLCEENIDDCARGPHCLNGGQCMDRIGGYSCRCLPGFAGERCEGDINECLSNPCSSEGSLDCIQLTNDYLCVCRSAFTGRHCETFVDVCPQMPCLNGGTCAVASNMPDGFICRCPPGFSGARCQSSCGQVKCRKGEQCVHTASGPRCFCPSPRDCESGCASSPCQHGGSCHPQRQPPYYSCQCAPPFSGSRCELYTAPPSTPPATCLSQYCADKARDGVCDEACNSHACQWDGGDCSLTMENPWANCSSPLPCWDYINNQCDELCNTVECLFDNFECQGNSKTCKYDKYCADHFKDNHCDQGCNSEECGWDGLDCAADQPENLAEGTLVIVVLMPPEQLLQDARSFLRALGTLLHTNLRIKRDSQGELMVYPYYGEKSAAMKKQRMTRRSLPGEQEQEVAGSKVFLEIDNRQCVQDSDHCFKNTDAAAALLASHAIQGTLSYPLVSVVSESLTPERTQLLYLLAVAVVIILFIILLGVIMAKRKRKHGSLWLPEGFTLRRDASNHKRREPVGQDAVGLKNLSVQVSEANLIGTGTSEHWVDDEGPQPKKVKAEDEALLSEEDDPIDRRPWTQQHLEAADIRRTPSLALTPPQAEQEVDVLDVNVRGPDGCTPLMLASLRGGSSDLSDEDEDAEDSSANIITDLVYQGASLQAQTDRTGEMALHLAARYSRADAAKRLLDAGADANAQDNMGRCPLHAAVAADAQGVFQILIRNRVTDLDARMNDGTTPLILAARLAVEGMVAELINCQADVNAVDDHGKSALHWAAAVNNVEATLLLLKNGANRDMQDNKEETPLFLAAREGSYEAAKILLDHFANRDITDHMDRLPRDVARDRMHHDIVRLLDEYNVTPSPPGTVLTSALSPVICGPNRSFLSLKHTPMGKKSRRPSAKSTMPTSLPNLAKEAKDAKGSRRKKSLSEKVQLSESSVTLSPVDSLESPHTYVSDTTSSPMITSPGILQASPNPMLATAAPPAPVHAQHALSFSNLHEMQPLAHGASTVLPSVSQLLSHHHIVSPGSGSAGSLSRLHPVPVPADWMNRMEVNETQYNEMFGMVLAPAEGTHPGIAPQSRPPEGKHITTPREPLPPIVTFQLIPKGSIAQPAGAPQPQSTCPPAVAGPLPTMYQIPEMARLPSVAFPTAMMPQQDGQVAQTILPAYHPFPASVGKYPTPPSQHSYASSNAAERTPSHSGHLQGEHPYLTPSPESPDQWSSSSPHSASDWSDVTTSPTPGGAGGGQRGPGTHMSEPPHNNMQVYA
smiles,measurement,setting,value
CC(=O)OC[C@H]1O[C@H](CC=NOC[C@@H](O)COCc2ccco2)C=C[C@@H]1OC(C)=O,composite z-score,[1],-0.37
same,composite z-score,[2],2.66
same,composite z-score,[3],-0.186
same,composite z-score,[4],-0.153
same,composite z-score,[5],-0.315
same,composite z-score,[6],-0.974
same,composite z-score,[7],0.717
same,z-score,[8],-1.31 (inactive)
same,composite z-score,[9],0.621
same,composite z-score,[10],0.212
CC(C)=NOC(C)CN1CCCc2nc(C)c(C)cc21 (stereo not given),composite z-score,[1],-0.39
same,composite z-score,[2],-0.184
same,composite z-score,[3],-0.0408
same,composite z-score,[4],0.897
same,composite z-score,[5],0.652
same,composite z-score,[6],0.702
same,composite z-score,[7],0.61
same,z-score,[8],0.833 (inactive)
same,composite z-score,[9],0.17
same,composite z-score,[10],-0.201
C[C@@H]1CC[C@H]2C(=O)O[C@@H](CN=[N+]=[N-])CN2[C@H]1c1ccc(Br)cc1,composite z-score,[1],-0.264
same,composite z-score,[2],-0.021
same,composite z-score,[3],-0.085
same,composite z-score,[4],0.361
same,composite z-score,[5],0.271
same,composite z-score,[6],0.486
same,composite z-score,[7],0.786
same,z-score,[8],-1.46 (inactive)
same,composite z-score,[9],0.0048
same,composite z-score,[10],-0.199
CSCC[C@@H]1NC(=O)CC=C[C@@H](C)COC(=O)[C@H](C)COC1=O,composite z-score,[1],-1.1
same,composite z-score,[2],2.81
same,composite z-score,[3],-0.355
same,composite z-score,[4],-1.11
same,composite z-score,[5],-0.979
same,composite z-score,[6],-1.94
same,composite z-score,[7],-0.169
same,z-score,[8],-1.13 (inactive)
same,composite z-score,[9],-0.242
same,composite z-score,[10],0.487
CO[C@H]1COC(=O)[C@H](C)COC(=O)[C@H](C)NC(=O)CC=C[C@H]1C,composite z-score,[1],-0.874
same,composite z-score,[2],1.28
same,composite z-score,[3],-0.145
same,composite z-score,[4],0.37
same,composite z-score,[5],0.127
same,composite z-score,[6],-0.575
same,composite z-score,[7],0.887
same,z-score,[8],-0.592 (inactive)
same,composite z-score,[9],0.0261
same,composite z-score,[10],0.124
CC(=O)OC[C@H]1O[C@@H](ON=C(C)CCN2CCCCc3nc(C)c(C)cc32)[C@H](OC(C)=O)[C@@H](OC(C)=O)[C@@H]1OC(C)=O,composite z-score,[1],-0.587
same,composite z-score,[2],0.515
same,composite z-score,[3],-0.0801
same,composite z-score,[4],0.751
same,composite z-score,[5],1
same,composite z-score,[6],0.853
same,composite z-score,[7],1.16
same,z-score,[8],0.694 (inactive)
same,composite z-score,[9],0.551
same,composite z-score,[10],0.0881
Cc1ccc(C(C)C)n1C(=O)OC(C)(C)C,composite z-score,[1],-0.504
same,composite z-score,[2],0.166
same,composite z-score,[3],-0.0621
same,composite z-score,[4],0.357
same,composite z-score,[5],0.404
same,composite z-score,[6],-0.199
same,composite z-score,[7],0.477
same,z-score,[8],-1.08 (inactive)
same,composite z-score,[9],-0.3
same,composite z-score,[10],0.0749
O=C1C2=CC[C@H]3C(=O)N(Cc4ccccc4)C(=O)[C@H]3[C@H]2[C@H](O)[C@@H]2O[C@H]12,composite z-score,[1],-0.291
same,composite z-score,[2],-0.339
same,composite z-score,[3],-0.132
same,composite z-score,[4],0.011
same,composite z-score,[5],0.0297
same,composite z-score,[6],-0.0087
same,composite z-score,[7],0.281
same,z-score,[8],6.64 (inactive)
same,composite z-score,[9],-0.351
same,composite z-score,[10],0.176
C[C@@H]1C=CCC(=O)OC[C@H](C)C(=O)N[C@@H](Cc2ccccc2)C(=O)OC1,composite z-score,[1],-0.553
same,composite z-score,[2],1.31
same,composite z-score,[3],-0.245
same,composite z-score,[4],0.294
same,composite z-score,[5],0.443
same,composite z-score,[6],-0.302
same,composite z-score,[7],0.422
same,z-score,[8],-0.514 (inactive)
same,composite z-score,[9],0.0347
same,composite z-score,[10],0.605
O=C1CCCC=C1C(O)COCc1ccccc1 (stereo not given),composite z-score,[1],-0.356
same,composite z-score,[2],0.217
same,composite z-score,[3],-0.214
same,composite z-score,[4],0.225
same,composite z-score,[5],-0.263
same,composite z-score,[6],-0.179
same,composite z-score,[7],0.332
same,z-score,[8],0.91 (inactive)
same,composite z-score,[9],-0.302
same,composite z-score,[10],-0.194
COc1cccc([C@H]2Oc3ccc(OC)cc3C(=NOCC[C@@H]3C=C[C@H](OC(C)=O)[C@@H](COC(C)=O)O3)[C@@H]2O)c1,composite z-score,[1],-0.478
same,composite z-score,[2],0.459
same,composite z-score,[3],-0.017
same,composite z-score,[4],0.577
same,composite z-score,[5],0.895
same,composite z-score,[6],1.28
same,composite z-score,[7],0.773
same,z-score,[8],1.52 (inactive)
same,composite z-score,[9],0.366
same,composite z-score,[10],-0.21
CC(C)=CCCC(C)=CCON=C1[C@H]2CCn3c(=O)n(-c4ccccc4)c(=O)n3[C@H]2[C@H](O)[C@@H]2O[C@H]12,composite z-score,[1],-0.279
same,composite z-score,[2],0.207
same,composite z-score,[3],0.0243
same,composite z-score,[4],0.0859
same,composite z-score,[5],0.934
same,composite z-score,[6],0.634
same,composite z-score,[7],0.994
same,z-score,[8],-1.52 (inactive)
same,composite z-score,[9],0.516
same,composite z-score,[10],-0.0645
CC(CCN1CCCc2nc(C)c(C)cc21)=NO[C@H](C)c1cn([C@@H]2COC[C@H]2O)nn1,composite z-score,[1],-0.396
same,composite z-score,[2],1.37
same,composite z-score,[3],-0.0788
same,composite z-score,[4],0.359
same,composite z-score,[5],0.6
same,composite z-score,[6],0.0261
same,composite z-score,[7],1.17
same,z-score,[8],0.59 (inactive)
same,composite z-score,[9],0.3
same,composite z-score,[10],-0.195
COC(=O)CC=C[C@@H](C)[C@@H](C=NOC[C@@H](O)COCc1ccco1)NS(=O)(=O)c1ccc(C)cc1,composite z-score,[1],-0.568
same,composite z-score,[2],0.9
same,composite z-score,[3],-0.162
same,composite z-score,[4],-0.28
same,composite z-score,[5],-0.572
same,composite z-score,[6],-0.767
same,composite z-score,[7],-0.929
same,z-score,[8],0.184 (inactive)
same,composite z-score,[9],-0.0225
same,composite z-score,[10],-0.0237
CC(C)[C@@H](OCc1ccccc1)[C@H](C)C=NO[C@H](C)c1cn([C@@H]2COC[C@H]2O)nn1,composite z-score,[1],-0.478
same,composite z-score,[2],0.402
same,composite z-score,[3],-0.0262
same,composite z-score,[4],0.281
same,composite z-score,[5],0.794
same,composite z-score,[6],-0.0746
same,composite z-score,[7],1.07
same,z-score,[8],0.476 (inactive)
same,composite z-score,[9],-0.0844
same,composite z-score,[10],0.165
COC(=O)CC=C[C@@H](C)[C@@H](C=NOC[C@@H](C)[C@H](OCc1ccccc1)C(C)C)OC,composite z-score,[1],-0.598
same,composite z-score,[2],-0.163
same,composite z-score,[3],-0.0985
same,composite z-score,[4],0.229
same,composite z-score,[5],0.0445
same,composite z-score,[6],-0.296
same,composite z-score,[7],0.413
same,z-score,[8],0.947 (inactive)
same,composite z-score,[9],-0.0348
same,composite z-score,[10],-0.395
